High-throughput results: PubChem BioAssay, several laboratories
HSP90 inh: HSP90 refolding inhibition in rabbit reticulocyte lysate; luciferase refolding luminescence, 3 h; inhibition, % at 5.6 µM; AID 1789; 290,000 tested, 0.91% active;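 active = inhibition above the screen-wide mean plus 3 SD, computed separately per campaign, cut at about 16% in these data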;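 also: 0% = DMSO wells and 100% = 60 µM geldanamycin wells; inhibitors lower the luminescence because luciferase stays unfolded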
C8 TRAIL sens: caspase-8 TRAIL sensitization; NB7+C8 cells + TRAIL, ATPlite viability luminescence; inhibition (viability loss, TRAIL sensitization), % at 10 µM; 360,000 tested, 1% active;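 active = compounds causing at least 50% loss of cell viability in the single-dose screen, relative to plate controls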
TROY NFkB inh: TROY signaling inhibition; Q293 LMP1-TROYcd NF-kB luciferase reporter, 4 h; inhibition, % at 10 µM; 360,000 tested, 0.98% active; AID 1347056;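 active = compounds whose plate-normalised and pattern-corrected inhibition of the luciferase reporter signal at the single screening dose is 50% or more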
HIF-2a inh: HIF-2a inhibition. 786-0 RCC cells HIF-2a reporter, luciferase luminescence, overnight. inhibition, % at 18.8 µM. 360,000 tested, 0.72% active. AID 624352;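 active = inhibition of the luminescence signal of 40% or more relative to plate controls, in a single-dose primary screen at 18.75 µM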
TWEAK-Fn14 inh: TWEAK-Fn14 signaling inhibition. 360,000 tested, 2% active. TWEAK-stimulated Fn14 reporter cells, luciferase luminescence, 8 h. AID 1159606. inhibition, % at 10 µM; in the data active = inhibition above about 50%
aSyn UTR inh: MLPCN primary screen, SNCA 5' untranslated region | alpha-synuclein 5'UTR reporter, inhibitor activity | inhibition, % (tested at 7.5 µM) | 300,000 tested, 0.82% active; in the data active = inhibition above about 60%;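 also: H4 neuroglioblastoma cells stably carrying SNCA 5'UTR luciferase fusion; 0% = DMSO wells and 100% = positive control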
* = called active by the depositor; . = no result shown. Hits are enriched below; roughly 3.9% of the tested compounds scored in any of these assays.

SMILES	HSP90 inh	C8 TRAIL sens	TROY NFkB inh	HIF-2a inh	TWEAK-Fn14 inh	aSyn UTR inh
O=C(CSc1nnc(-c2c[nH]c3ccccc23)o1)N1c2ccccc2CCc2ccccc21	6	22	39	-3	63*	-4
COc1ccc(C=C2CS(=O)(=O)CC(=Cc3ccc(OC)cc3)C2=O)cc1	.	-11	56*	86*	88*	.
c1ccc(Nc2nc(-c3ccccn3)cs2)cc1	13	30	35	-218	45	-145
COc1ccc(NC(=O)C2(C)CCCN(C(C)=O)C2)cc1F (configuration not stated)	.	-4	-2	5	5	.
Nc1nccc(-c2ccc(-n3cnc4ccccc43)cc2)n1	0	0	26	-140	53*	-63
O=C(Cc1cccc(NC(=O)C2CCCN(C(=O)CCc3ccccc3)C2)c1)Nc1cccc(C(=O)N2CCCCC2)c1 (configuration not stated)	.	14	14	3	19	.
O=C(Nc1ccccn1)c1sc2cccc(F)c2c1Cl	-2	81*	13	-129	63*	.
COc1ccc(-c2nc(-c3ccc4c(c3)OCO4)[nH]c2-c2ccc(OC)cc2)cc1	4	-1	32	-1	56*	3
CC(C)NC(=O)C1(C)CN(S(C)(=O)=O)CC(=O)N1Cc1cccs1 (configuration not stated)	.	14	.	-2	.	.
CCOc1cc(/C=C(/C#N)C(=O)Nc2ccc(O)cc2)cc(Br)c1O	4	-4	15	5	-59	84*
N#Cc1ccc(CSc2nnc(Cc3cccs3)n2Cc2ccco2)cc1	2	-3	.	16	76*	10
Cc1ccc(NC(=O)C2SC(=Nc3ccccc3)C(C(=O)Nc3ccc(Cl)cc3)=C2N)cc1 (configuration not stated)	-1	3	-29	-10	-10	.
Fc1ccc(-c2nnc(CN3CCC(c4nc5ccccc5s4)CC3)o2)cc1	6	11	23	15	53*	.
Nc1nc2ccccc2cc1C(=O)NCCCCc1ccccc1	.	6	14	-48	53*	.
CC(C)NC(=O)c1cc2c(s1)CCCC2	1	4	-21	-91	-5	-54
CN1CCN(C2Cc3ccc(F)cc3Sc3cc(F)c(Cl)cc32)CC1 (configuration not stated)	.	6	-34	0	-29	102*
N#C/C(=N\Nc1ccc(S(=O)(=O)N2CCCCCC2)cc1)C(N)=S	0	13	49	-46	68*	-16
CSc1nnc(NC(=O)c2ccc(S(=O)(=O)N(C)C)cc2)s1	4	39	-41	-64	36	-25
Cc1cc(C)n2c(=O)c3ccc(Cl)cc3nc2c1C#N	-3	-3	-21	-18	-20	-23
COc1ccc(C2=CSC3=NCCN23)cc1Cl	6	10	0	13	-14	19
COc1cc2nc(SCc3ccc(Cl)cc3Cl)n(Cc3cccs3)c(=N)c2cc1OC	-10	9	-9	21	8	8
O=C1NC(Cc2ccc(O)cc2)c2nc3ccc(F)cc3c(=O)n2-c2ncccc21 (configuration not stated)	.	10	3	13	11	.
Cc1ccc(S(=O)(=O)Oc2ccccc2/C=N/Nc2ccc(C(=O)O)cc2)cc1	11	-12	-14	-5	11	-5
COc1ccc(-c2nn(-c3ccccc3)cc2/C=N/NC(N)=S)cc1OC	3	-24	12	-31	69*	90*
CCc1ccc(OCC(=O)Nc2ccc(-c3cc4ccccc4oc3=O)c(OC)c2)cc1	2	12	35	-35	73*	-17
SMILES	HSP90 inh	C8 TRAIL sens	TROY NFkB inh	HIF-2a inh	TWEAK-Fn14 inh	aSyn UTR inh
CN(C)CCNc1ccc(CO)c2oc3ccc(O)cc3c(=O)c12	.	23	-26	41*	-53	.
Cc1ccc2nc3sc(C(=O)Nc4ccc(N5CCOCC5)cc4)c(N)c3cc2c1	1	.	.	.	.	-35
O=C(Nc1ccc(N2CCOCC2)c(F)c1)c1cccs1	3	56*	-32	-203	9	-123
COc1ccc(-c2nc3ccc(C)cn3c2CC(C)(C)C)cc1OC	.	9	5	-22	16	.
N#C/C(=N\Nc1ccc(S(=O)(=O)N2CCCCC2)cc1)C(N)=S	2	-5	38	7	50*	17
O=c1c2ccccc2nc(N/N=C/c2ccc(O)cc2)n1O	0	62*	-18	-81	-7	-44
CCCCn1c(SCC(=O)Nc2cccc(OC)c2)nc2ccc(N3CCOCC3)cc2c1=O	5	-15	62*	-46	32	5
COc1ccc(/C=N/Nc2nc(C)c([N+](=O)[O-])c(N(C)c3ccccc3)n2)cc1OC	0	-14	.	8	82*	15
O=C(c1ccc(Br)cc1)c1cc([N+](=O)[O-])ccc1N1CCOCC1	-3	2	5	20	-12	27
O=C(C(=O)c1cc(Br)ccc1O)c1cc(Br)ccc1O	.	44	66*	-35	34	.
COc1ccc([N+](=O)[O-])cc1NC(=O)C(C)c1ccccc1 (configuration not stated)	3	0	13	16	-2	27
CCC(=O)N(CCc1ccccc1C)Cc1cc2ccc(C)cc2[nH]c1=O	-1	-11	16	12	1	7
Cc1ccc(-n2nc(C)c3c2OC(N)=C(C#N)C3c2ccccc2F)cc1 (configuration not stated)	10	-7	15	4	41	10
C[C@@H]1CN([C@@H](C)CO)C(=O)CCCn2nncc2CO[C@@H]1CN(C)C(=O)Nc1cccc(Oc2ccccn2)c1	.	-1	-12	4	-8	.
Nc1nnc(SCC(=O)Nc2sc3c(c2C(=O)c2ccccc2)CCCC3)s1	1	-1	27	11	47	24
CCC1(C)Nc2ccccc2C(=O)N1O (configuration not stated)	-2	-5	58*	29	3	22
CN(C)/C(=N\S(=O)(=O)c1ccccc1)c1ccc(F)cc1	-4	-14	-17	26	52*	-9
O=c1c(Sc2ccccc2)c(C(F)(F)F)[nH]n1-c1ccccc1	-8	11	53*	9	7	-2
O=C(C[C@@H]1CC[C@H](NS(=O)(=O)c2ccccc2F)[C@@H](CO)O1)NCCCN1CCOCC1	.	7	.	5	.	.
O=C(COc1ccccc1)Nc1ccc(-c2nnc(-c3ccco3)o2)cc1	2	11	-40	-65	-14	-84
COCCN(CCOC)S(=O)(=O)c1ccc(C(=O)Nc2nnc(C3CC3)o2)cc1	-3	0	-10	4	67*	-14
